In PubChem BioAssay (Tox21):
Several values for one entry are separate records, joined by “and”; a condition that tells them apart may be missing. Equal values may be shown once. Results filed as inconclusive are left out. Some compounds were tested as several samples or in several runs, with calls that do not always agree. Activity calls are given as the source filed them. Unless noted, calls come from the whole dose curve; as a rule, active = well fitted curve in the direction sought with a large enough effect in the repeat runs; inconclusive = weak or mixed curves; inactive = no such curve, though single readings can be large; an effect the other way counts as inactive or inconclusive.

Columns and labels:
[1] = qHTS assay to identify small molecule antagonists of the glucocorticoid receptor (GR) signaling pathway - cell viability counter screen (AID 720693); note: nearly all actives have a fitted effect of over 55% in size
[2] = qHTS assay for identifying genotoxic compounds that show differential cytotoxicity against isogenic chicken DT40 cell lines with known DNA damage response pathways - wild type cell line (AID 743012); note: nearly all actives have a fitted effect of over 60% in size; note: potency is the fitted concentration of half-maximal effect
In short: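 Cells (DT40 wild type, 300/well) are treated with DMSO-dissolved compounds after a ~0.5 h pre-incubation and kept 40 h at 37 C/5% CO2. Viability is then measured by CellTiter-Glo luminescence following 30 min at room temperature.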

[3] = qHTS assay for identifying genotoxic compounds that show differential cytotoxicity against isogenic chicken DT40 cell lines with known DNA damage response pathways - Rev3 mutant cell line (AID 743014); note: nearly all actives have a fitted effect of over 55% in size; note: potency is the fitted concentration of half-maximal effect
[4] = qHTS assay for identifying genotoxic compounds that show differential cytotoxicity against isogenic chicken DT40 cell lines with known DNA damage response pathways - Rad54/Ku70 mutant cell line (AID 743015); note: nearly all actives have a fitted effect of over 60% in size; note: potency is the fitted concentration of half-maximal effect
[5] = qHTS assay to identify small molecule antagonists of the androgen receptor (AR) signaling pathway - cell viability counter screen (AID 743033; note: nearly all actives have a fitted effect of over 45% in size)
[6] = biological target: Androgen receptor (Homo sapiens) (UniProt P10275); test: qHTS assay to identify small molecule antagonists of the androgen receptor (AR) signaling pathway (AID 743035; active = well fitted inhibition curve with a large enough effect in the signal ratio in the repeat runs, not every such curve was filed as active; the % refers to the signal ratio)
Androgen receptor (Homo sapiens), sequence (P10275 whole entry, looked up): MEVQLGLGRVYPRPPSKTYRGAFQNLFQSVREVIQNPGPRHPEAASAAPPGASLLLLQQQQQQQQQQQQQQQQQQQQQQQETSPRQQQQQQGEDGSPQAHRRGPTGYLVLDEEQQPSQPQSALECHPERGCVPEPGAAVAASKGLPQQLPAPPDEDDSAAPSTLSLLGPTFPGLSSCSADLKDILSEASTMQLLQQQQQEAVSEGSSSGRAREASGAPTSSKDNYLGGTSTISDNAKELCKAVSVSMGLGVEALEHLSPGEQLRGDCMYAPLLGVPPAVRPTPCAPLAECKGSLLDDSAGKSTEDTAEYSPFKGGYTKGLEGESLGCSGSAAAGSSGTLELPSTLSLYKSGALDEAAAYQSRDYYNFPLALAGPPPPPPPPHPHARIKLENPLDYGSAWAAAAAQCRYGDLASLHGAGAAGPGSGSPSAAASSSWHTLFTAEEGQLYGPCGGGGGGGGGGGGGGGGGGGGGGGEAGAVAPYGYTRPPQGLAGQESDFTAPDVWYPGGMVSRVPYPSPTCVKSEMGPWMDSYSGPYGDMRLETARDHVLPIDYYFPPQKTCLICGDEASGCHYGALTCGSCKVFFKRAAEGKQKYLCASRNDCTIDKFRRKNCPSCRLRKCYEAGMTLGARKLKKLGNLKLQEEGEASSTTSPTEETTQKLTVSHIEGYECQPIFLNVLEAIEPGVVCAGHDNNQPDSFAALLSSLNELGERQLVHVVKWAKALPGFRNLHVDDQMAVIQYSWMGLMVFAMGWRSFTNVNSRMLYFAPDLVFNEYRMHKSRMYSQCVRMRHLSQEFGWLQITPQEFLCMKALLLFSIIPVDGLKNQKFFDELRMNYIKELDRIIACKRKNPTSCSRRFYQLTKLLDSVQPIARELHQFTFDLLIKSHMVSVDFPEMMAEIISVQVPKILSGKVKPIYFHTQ
In short: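 Antagonism is scored as loss of R1881-driven beta-lactamase reporter expression in HEK293 cells carrying the reporter under a UAS element, after 16 h co-treatment at 37C and a 2 h room-temperature FRET substrate read.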

[7] = biological target: Androgen receptor (Homo sapiens) (UniProt P10275); test: qHTS assay to identify small molecule agonists of the androgen receptor (AR) signaling pathway (AID 743036; active = well fitted activation curve with a large enough effect in the signal ratio in the repeat runs, with a control signal flat, not every such curve was filed as active; the % refers to the signal ratio)
In short: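 HEK293 cells stably carrying a UAS-driven beta-lactamase reporter (GeneBLAzer AR-UAS-bla-GripTite) were plated at 2,000 cells/well, rested 4 h at 37C, then exposed to compounds in DMSO for 16 h. LiveBLAzer B/G FRET substrate was added for 2 h at room temperature; fluorescence read.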

[8] = biological target: Androgen receptor (Homo sapiens) (UniProt P10275); test: qHTS assay to identify small molecule agonists of the androgen receptor (AR) signaling pathway using the MDA cell line (AID 743040; note: nearly all actives have a fitted effect of over 20% in size)
In short: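 MDA-kb2 breast carcinoma cells stably carrying an MMTV-driven luciferase reporter (AR- and GR-responsive) were seeded and held 5 h at 37C, 0% CO2, then exposed to compounds in DMSO for 16 h. Luminescence was read 30 min after ONE-Glo addition.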

[9] = qHTS assay to identify small molecule antagonists of the androgen receptor (AR) signaling pathway using the MDA cell line - cell viability counter screen (AID 743041; note: nearly all actives have a fitted effect of over 45% in size)
In short: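 MDA-kb2 AR-luc human breast carcinoma cells (MMTV-luciferase, AR/GR responsive) were treated with compounds plus R1881 agonist for 16 h at 37 °C. Viability was read as CellTiter-Fluor fluorescence in the same wells as the reporter assay.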

[10] = biological target: Androgen receptor (Homo sapiens) (UniProt P10275); test: qHTS assay to identify small molecule antagonists of the androgen receptor (AR) signaling pathway using the MDA cell line (AID 743042; note: nearly all actives have a fitted effect of over 55% in size)
In short: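 MDA-kb2 cells (human breast carcinoma, stably carrying an MMTV-luciferase reporter responsive to AR and GR) were plated at 3,000 cells/well and preincubated 5 hr at 37C, then given compound plus R1881 agonist for 16 h. ONE-Glo luminescence was read.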

Measured: Potency

CC(=O)OCc1ccccc1
inactive: [1] | [2] | [3] | [4] | [5] | [6] | [7] | [8] | [9] | [10]

COc1ccc(C)cc1N
inactive: [1] | [2] | [3] | [4] | [5] | [6] | [7] | [8] | [9] | [10]

CN/C(=C\[N+](=O)[O-])NCCSCc1csc(CN(C)C)n1
inactive: [1] | [2] | [3] | [4] | [5] | [6] | [7] | [8] | [9] | [10]

OCc1ccccc1
inactive: [1] | [2] | [3] | [4] | [5] | [6] | [7] | [8] | [9] | [10]

CC(=O)CCC=C(C)C
inactive: [1] | [2] | [3] | [4] | [5] | [9]

COc1ccc(OC)cc1
inactive: [1] | [2] | [3] | [4] | [5] | [9]

CCCCCC(=O)O
inactive: [1] | [2] | [3] | [4] | [5] | [6] | [7] | [8] | [9] | [10]

OCc1cccc(Oc2ccccc2)c1
inactive: [1] | [2] | [3] | [4] | [5] | [7] | [8] | [9] | [10]

C=CCc1ccc(OC)c(OC)c1
inactive: [1] | [2] | [3] | [4] | [5] | [9]

Cc1ccc2ncccc2c1
inactive: [1] | [2] | [3] | [4] | [5] | [9]

CCNc1ccccc1
inactive: [1] | [2] | [3] | [4] | [5] | [6] | [7] | [8] | [9] | [10]

C=CC(=O)OCCC(=O)O
inactive: [1] | [2] | [3] | [4] | [5] | [9]

COc1ccc(CCC(C)=O)cc1
inactive: [1] | [2] | [3] | [4] | [5]

CSc1ccc(Cl)cc1
inactive: [1] | [2] | [3] | [4] | [5] | [6] | [7] | [8] | [9] | [10]

Cc1ccc([N+](=O)[O-])cc1S(=O)(=O)O
inactive: [1] | [2] | [3] | [4] | [5] | [6] | [7] | [8] | [9] | [10]

CC(=O)CC(C)(C)O
inactive: [1] | [2] | [3] | [4] | [5] | [6] | [7] | [8] | [9] | [10]

CCO[Si](CCC#N)(OCC)OCC
inactive: [1] | [2] | [3] | [4] | [5] | [9]

COc1ccc([N+](=O)[O-])cc1N
inactive and 54.5 µM (active): [4]
inactive: [1] | [2] | [3] | [5] | [9]

CC(CCO)CC(C)(C)C (centres undefined)
inactive: [1] | [2] | [3] | [4] | [5] | [6] | [7] | [8] | [9] | [10]

COC(=O)c1cccnc1
inactive: [1] | [2] | [3] | [4] | [5] | [6] | [7] | [8] | [9] | [10]

CC(=O)Oc1ccc(C)cc1
inactive: [1] | [2] | [3] | [4] | [5] | [6] | [7] | [8] | [9] | [10]

CC(C)(C)c1cc(Cc2cc(C(C)(C)C)c(O)c(C(C)(C)C)c2)cc(C(C)(C)C)c1O
active: [3] 61.1 µM
inactive: [1] | [5] | [9]
inactive and 61.1 µM (active): [2]
inactive and 54.5 µM (active): [4]

COc1ccc(N)c(C)c1
inactive: [1] | [2] | [3] | [4] | [5] | [9]

O=C(O)c1cc2ccccc2cc1O
inactive: [1] | [2] | [3] | [4] | [5] | [8] | [9] | [10]

CC(C)CC(=O)CC(C)CC(C)C (centres undefined)
inactive: [1] | [2] | [3] | [4] | [5] | [6] | [7] | [8] | [9] | [10]

COc1cc(OC)c(C(=O)CCCN2CCCC2)c(OC)c1
inactive and 21.7 µM (active): [3]
inactive: [1] | [2] | [4] | [5] | [6] | [7] | [8] | [9] | [10]

NCCCCCCN
inactive: [1] | [2] | [3] | [4] | [5] | [9]

CC(O)CC(C)(C)O (centres undefined)
inactive: [1] | [2] | [3] | [4] | [5] | [9]

CCCCCCCO
inactive: [1] | [2] | [3] | [4] | [5] | [9]

NCCN1CCNCC1
inactive: [1] | [2] | [3] | [4] | [5] | [9]

O=C(O)c1ccc(C(=O)O)c(C(=O)O)c1
inactive: [1] | [2] | [3] | [4] | [5] | [6] | [7] | [8] | [9] | [10]

NC(=S)NNC(N)=S
inactive: [1] | [2] | [3] | [4] | [5] | [9]

CCOC(=O)c1ccc(N)cc1
7.17 µM (active) and inactive: [4]
inactive: [1] | [2] | [3] | [5] | [9]

COc1ccccc1OCC(O)CO (centres undefined)
inactive: [1] | [2] | [3] | [4] | [5] | [6] | [7] | [8] | [9] | [10]

CN(C)c1ccc(Cc2ccc(N(C)C)cc2)cc1
inactive: [1] | [5] | [9]
active: [2] 27.3 µM | [3] 48.8 µM and 27.3 µM | [4] 61.4 µM and 24.3 µM

O=C(O)Cn1c(=O)n(Cc2ccc(Br)cc2F)c(=O)c2ccc(Cl)cc21
inactive: [1] | [2] | [3] | [4] | [5] | [8] | [9] | [10]

CCCCCCCCCCO
inactive: [1] | [2] | [3] | [4] | [5] | [9]

COCCOC(=O)c1ccccc1C(=O)OCCOC
inactive: [1] | [2] | [3] | [4] | [5] | [9]

CCNC(=S)NCC
inactive: [1] | [2] | [3] | [4] | [5] | [9]

CC(C)(Oc1ccc(CCNC(=O)c2ccc(Cl)cc2)cc1)C(=O)O
inactive: [1] | [2] | [3] | [4] | [5] | [9]

O=[N+]([O-])c1ccc2nc[nH]c2c1
inactive: [1] | [2] | [3] | [4] | [5] | [9]

CCCCCCO
inactive: [1] | [2] | [3] | [4] | [5] | [9]

CC(C)CC(C)O (centres undefined)
inactive and 61.1 µM (active): [3]
inactive: [1] | [2] | [4] | [5] | [9]

Clc1ccccn1
inactive: [1] | [2] | [3] | [4] | [5] | [9]

CCCCCCCCCCCC(=O)OC
inactive: [1] | [2] | [3] | [4] | [5] | [9]

c1ccc(Oc2ccccc2)cc1
inactive: [1] | [2] | [3] | [4] | [5] | [9]

CCO[Si](CCCN)(OCC)OCC
inactive: [1] | [2] | [3] | [4] | [5] | [9]

NCCNCCN
inactive: [1] | [2] | [4] | [5] | [9]
inactive and 68.6 µM (active): [3]

CC(C)CCCCCCCOC(=O)CCCCC(=O)OCCCCCCCC(C)C
inactive and 38.6 µM (active): [3]
inactive: [1] | [2] | [4] | [5] | [9]
